Assay results reported in PubChem BioAssay (NCI).
The panel holds about 79,000 compounds, 15% with a hit somewhere; the sample as a whole holds those more often. Active and inactive are the calls of the source. Rule as the data show it: active = growth inhibition above about 70%; inactive = the rest.

Tests used:
[1] = NCI Yeast Anticancer Drug Screen. Data for the rad52 strain (AID 147);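 also: 0% = growth of vehicle-treated control cultures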; conditions: S. cerevisiae rad52 mutant growth inhibition, active compounds read high
Summary of the method: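 Genetically altered yeast (DNA damage repair defect) treated with compound; inhibition calculated relative to vehicle.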

[2] = NCI Yeast Anticancer Drug Screen. Data for the wt1 strain (AID 149);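 also: 0% = growth of vehicle-treated wt1 cultures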; conditions: S. cerevisiae wt1 strain (SPY 50644) growth inhibition, active compounds read high
Summary of the method: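 Using yeast strain wt1, compound-induced growth inhibition was determined against vehicle-treated cultures.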

[3] = NCI Yeast Anticancer Drug Screen. Data for the rad50EPP+ strain (AID 151);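 also: 0% = growth of vehicle-treated control cultures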; conditions: S. cerevisiae rad50 mutant strain, active compounds read high
Summary of the method: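 Strain rad50EPP+; compound exposure; % growth inhibition vs vehicle.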

[4] = NCI Yeast Anticancer Drug Screen. Data for the rad50 strain (AID 155);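 also: 0% = growth of vehicle-only cultures of the same strain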; conditions: S. cerevisiae rad50 strain growth inhibition, active compounds read high
Summary of the method: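 Relative growth inhibition (compound vs vehicle) was measured in yeast with a defined repair-gene alteration.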

[5] = NCI Yeast Anticancer Drug Screen. Data for the mec2-1 strain (AID 157); conditions: S. cerevisiae mec2-1 strain, active compounds read high
Summary of the method: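 Cells of the genetically defined mec2-1 yeast strain are incubated with test compound. Inhibition of growth is calculated against vehicle-treated controls.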

[6] = NCI Yeast Anticancer Drug Screen. Data for the rad14 strain (AID 159);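 also: 0% = growth of vehicle-treated control cultures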; conditions: S. cerevisiae rad14 strain growth inhibition, active compounds read high
Summary of the method: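 Screen for anticancer potential: a yeast strain altered in DNA damage repair is grown with compound, and reduced growth is quantified against vehicle controls.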

[7] = NCI Yeast Anticancer Drug Screen. Data for the sgs1 mgt1 strain (AID 161);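 also: 0% = growth of cultures given vehicle only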; conditions: S. cerevisiae sgs1 mgt1 strain, active compounds read high
Summary of the method: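 Mutant yeast exposed to compound; growth scored against vehicle-only wells.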

[8] = NCI Yeast Anticancer Drug Screen. Data for the CLN2oe strain (AID 163);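 also: 0% = growth of vehicle-only control cultures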; conditions: S. cerevisiae CLN2oe strain, active compounds read high
Summary of the method: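 Strain altered in cell-cycle control, incubated with compound; growth compared to solvent-treated controls.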

[9] = NCI Yeast Anticancer Drug Screen. Data for the cln2 rad14 strain (AID 165);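 also: 0% = growth equal to vehicle treated cultures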; conditions: S. cerevisiae cln2 rad14 strain, active compounds read high
Summary of the method: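 The screen exposed genetically defined yeast (cln2 rad14) to test compounds and scored growth inhibition relative to vehicle-treated controls.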

[10] = NCI Yeast Anticancer Drug Screen. Data for the bub3 strain (AID 167); conditions: S. cerevisiae bub3 mutant strain, active compounds read high
Summary of the method: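 Screening used yeast with an engineered genetic alteration affecting cell cycle control. Compound-exposed cultures were compared with vehicle cultures, and reduced growth was taken as inhibition.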

[11] = NCI Yeast Anticancer Drug Screen. Data for the wt2 strain (AID 169);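 also: 0% = growth of vehicle-treated yeast cultures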; conditions: S. cerevisiae wt2 strain growth inhibition, active compounds read high
Summary of the method: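 Steps: yeast strain treated with compound; growth recorded; inhibition calculated relative to cultures given vehicle alone.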

[12] = NCI Yeast Anticancer Drug Screen. Data for the mlh1 strain (AID 171);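 also: 0% = growth of vehicle-treated control cultures of the same strain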; conditions: S. cerevisiae mlh1 strain growth inhibition, active compounds read high
Summary of the method: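 Yeast screen: mutant strain plus compound, growth scored against vehicle control wells.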

[13] = NCI Yeast Anticancer Drug Screen. Data for the sgs1 strain (AID 173);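 also: 0% = growth of vehicle-only control cultures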; conditions: S. cerevisiae sgs1 mutant, active compounds read high
Summary of the method: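 Inhibition of yeast growth served as the measure. The mutant strain was treated with each compound, and growth was normalised to cultures receiving vehicle alone.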

[14] = NCI Yeast Anticancer Drug Screen. Data for the mlh1 rad18 strain (AID 175); conditions: S. cerevisiae mlh1 rad18 strain growth inhibition, active compounds read high
Summary of the method: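 Compound-treated yeast growth, normalised to vehicle controls. Strain bears defined DNA repair mutations.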

[15] = NCI Yeast Anticancer Drug Screen. Data for the rad18 strain (AID 177); conditions: S. cerevisiae rad18 mutant growth inhibition, active compounds read high
Summary of the method: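 Inhibition values reflect reduced yeast growth compared with vehicle-treated controls, using a strain engineered with a DNA damage repair defect.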

[16] = NCI Yeast Anticancer Drug Screen. Data for the mgt1 strain (AID 153); conditions: S. cerevisiae mgt1 mutant growth inhibition, active compounds read high
Summary of the method: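 Read-out: yeast growth inhibition vs vehicle control. Strain mgt1, drawn from a panel altered in DNA damage repair or cell cycle control.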

[17] = at 5.0 µM (retest, dose inferred, filed as 0.5)
[18] = at 50.0 µM (retest, dose inferred, filed as 5.0)

Measured: growth inhibition

CCOC(=O)C1=C(C)NC(C)=C(C(=O)OCC)C1c1ccc(Cl)cc1
active: [1]; at 11.0 µM 92% | [1]; at 33.0 µM 78% | [1]; at 100.0 µM 92% | [2]; at 100.0 µM 94% | [4]; [17] 98% | [4]; at 11.0 µM 93% | [4]; at 33.0 µM 88% | [4]; [18] 100% | [4]; at 50.0 µM 90.2% | [4]; at 100.0 µM 89% | [5]; [17] 99% | [5]; at 11.0 µM 70% | [5]; at 33.0 µM 70% | [5]; [18] 99% | [5]; at 50.0 µM 91.5% | [5]; at 100.0 µM 92% | [6]; at 11.0 µM 85% | [6]; at 33.0 µM 82% | [6]; at 100.0 µM 93% | [7]; [18] 98% | [8]; at 33.0 µM 83% | [8]; at 100.0 µM 88% | [9]; [18] 98% | [10]; at 11.0 µM 85% | [10]; at 33.0 µM 81% | [10]; [18] 98% | [10]; at 100.0 µM 93% | [11]; at 11.0 µM 74% | [11]; at 33.0 µM 85% | [11]; at 100.0 µM 96% | [12]; at 33.0 µM 84% | [12]; at 100.0 µM 92% | [13]; at 11.0 µM 73% | [13]; at 33.0 µM 89% | [13]; at 100.0 µM 95% | [14]; [17] 100% | [14]; [18] 100% | [14]; at 50.0 µM 90.2% | [15]; at 11.0 µM 93% | [15]; at 33.0 µM 89% | [15]; at 100.0 µM 92%
inactive: [1]; at 1.2 µM -13% | [1]; at 3.7 µM 6% | [2]; at 1.2 µM -23% | [2]; at 3.7 µM -10% | [2]; at 11.0 µM 33% | [2]; at 33.0 µM 60% | [3]; at 1.2 µM 6% | [3]; at 3.7 µM 4% | [3]; at 11.0 µM 16% | [3]; at 33.0 µM 0% | [3]; at 100.0 µM -8% | [4]; at 1.2 µM 14% | [4]; at 3.7 µM 35% | [5]; at 1.2 µM -9% | [5]; at 3.7 µM -5% | [6]; at 1.2 µM -14% | [6]; at 3.7 µM -6% | [7]; [17] -1% | [8]; at 1.2 µM -4% | [8]; at 3.7 µM -10% | [8]; at 11.0 µM 49% | [9]; [17] 27% | [10]; at 1.2 µM 20% | [10]; at 3.7 µM 44% | [10]; [17] 47% | [11]; at 1.2 µM -3% | [11]; at 3.7 µM -10% | [12]; at 1.2 µM -27% | [12]; at 3.7 µM -9% | [12]; at 11.0 µM 44% | [13]; at 1.2 µM 13% | [13]; at 3.7 µM 19% | [15]; at 1.2 µM 4% | [15]; at 3.7 µM 14%

O=C(c1c(F)c(F)c(F)c(F)c1F)c1c(F)c(F)c(F)c(F)c1F
active: [2]; at 11.0 µM 95% | [2]; at 33.0 µM 99% | [2]; at 100.0 µM 99% | [3]; at 11.0 µM 94% | [3]; at 33.0 µM 96% | [3]; at 100.0 µM 92% | [16]; at 11.0 µM 98% | [16]; at 33.0 µM 99% | [16]; at 100.0 µM 99% | [4]; [17] 79% | [4]; at 11.0 µM 95% | [4]; at 33.0 µM 96% | [4]; [18] 97% | [4]; at 50.0 µM 84.6% | [4]; at 100.0 µM 95% | [5]; at 3.7 µM 77% | [5]; at 11.0 µM 99% | [5]; at 33.0 µM 100% | [5]; [18] 99% | [5]; at 50.0 µM 87.5% | [5]; at 100.0 µM 99% | [6]; at 11.0 µM 98% | [6]; at 33.0 µM 99% | [6]; at 100.0 µM 99% | [7]; [18] 74% | [7]; at 50.0 µM 76.7% | [8]; at 3.7 µM 72% | [8]; at 11.0 µM 98% | [8]; at 33.0 µM 99% | [8]; at 100.0 µM 97% | [9]; [18] 70% | [9]; at 50.0 µM 85.7% | [10]; at 3.7 µM 80% | [10]; at 11.0 µM 96% | [10]; at 33.0 µM 99% | [10]; [18] 80% | [10]; at 50.0 µM 88.7% | [10]; at 100.0 µM 97% | [11]; at 11.0 µM 98% | [11]; at 33.0 µM 99% | [11]; at 100.0 µM 98% | [12]; at 11.0 µM 97% | [12]; at 33.0 µM 98% | [12]; at 100.0 µM 97% | [13]; at 3.7 µM 72% | [13]; at 11.0 µM 96% | [13]; at 33.0 µM 97% | [13]; at 100.0 µM 95% | [14]; [18] 88% | [15]; at 11.0 µM 92% | [15]; at 33.0 µM 96% | [15]; at 100.0 µM 93%
inactive: [2]; at 1.2 µM 3% | [2]; at 3.7 µM 49% | [3]; at 1.2 µM 30% | [3]; at 3.7 µM 60% | [16]; at 1.2 µM 24% | [16]; at 3.7 µM 59% | [4]; at 1.2 µM 27% | [4]; at 3.7 µM 59% | [5]; at 1.2 µM 36% | [5]; [17] 61% | [6]; at 1.2 µM 10% | [6]; at 3.7 µM 55% | [7]; [17] 15% | [8]; at 1.2 µM 4% | [9]; [17] 38% | [10]; at 1.2 µM 54% | [10]; [17] 3% | [11]; at 1.2 µM 16% | [11]; at 3.7 µM 52% | [12]; at 1.2 µM 16% | [12]; at 3.7 µM 56% | [13]; at 1.2 µM 39% | [14]; [17] 45% | [14]; at 50.0 µM 67.3% | [15]; at 1.2 µM 28% | [15]; at 3.7 µM 56%
